FMDV antiviral = foot and mouth disease virus antiviral activity | FMDV antiviral cell-based qHTS | Potency, µM (series often up to 57.9 µM), hits mostly inhibitors | 410,000 tested, 1.2% active; calls by dose curve; tested in HEK293T cells; note: read-out not given here; nearly all actives have a fitted effect of over 45% in size
HCV inhibitor = blocks hepatitis C virus; Potency, µM (series often up to 41.8 µM), hits mostly inhibitors; Huh7.5.1 HCVcc-Cre infection, luciferase reporter, 44 h; 340,000 tested, 3.4% active; AID 651820; active = well fitted inhibition curve with a large enough effect; inconclusive = small, poorly fitted or top-dose-only effect, or another doubt; inactive = no such curve, though single readings can be large or run the other way
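A cell-based infection assay in which seeded cells (1,000 per well) receive test compound after 4 h, are inoculated with HCVcc-Cre at approximately 0.5 moi, and are incubated 44 h before luminescence detection.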
HCMV inh = human cytomegalovirus inhibition; HFF cells, HCMV-luciferase reporter, 72 h; stronger effect = lower value; activity change, negative = inhibition, % at 57.5 µM; 410,000 tested, 4.5% active; in the data active = activity change below about -60%; inconclusive = no clear call, values can overlap the other calls; inactive = above about -39%
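Two-dose cell screen: HFF monolayers treated with compounds and infected with luciferase-expressing HCMV at 1 PFU/cell, 72 h at 37C, then lysed for luciferase measurement.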
SARS PLpro yeast = inhibitors of SARS-CoV papain-like protease in yeast; 330,000 tested, 0.19% active; S. cerevisiae expressing SARS-CoV PLpro, growth rescue; Potency, µM (titrated, usually from 32.9 µM), usual class: activators; calls by dose curve; note: nearly all actives have a fitted effect of over 55% in size
LASV entry inh = blocks Lassa virus binding to or entry into cells | Lassa virus pseudotype entry inhibition, cell reporter | Potency, µM (titrated, usually from 37.9 µM), usual class: inhibitors | 300,000 tested, 1.2% active | AID 540256; calls by dose curve; tested in HEK293 cells; note: nearly all actives have a fitted effect of over 50% in size
MARV entry inh = inhibitors of Marburg virus binding or cell entry; Marburg virus pseudotyped entry inhibition, cell reporter; 300,000 tested, 1.8% active; Potency, µM (titrated, usually from 37.8 µM), actives largely listed as inhibitors; AID 540276; calls by dose curve; tested in HEK293 cells
Of the large screens only hits and unclear results are named; the others gave an inactive call; ! = a repeat was not active. Hits are enriched below; roughly 8% of the tested compounds scored in any of these assays.

Cn1ncc2c(Nc3ccccc3Cl)nc(Nc3ccccc3Cl)nc21	HCV inhibitor 6.31µM, MARV entry inh inconclusive
CN(C(=O)c1ccccc1)C1c2c(ccc3ccccc23)OCC1CO (stereo not drawn)	HCMV inh inconclusive (no result: LASV entry inh, MARV entry inh)
CCOC(=O)c1cnc2ccc(Cl)cc2c1Nc1ccc(N2CCOCC2)cc1	FMDV antiviral 22µM, LASV entry inh inconclusive (no result: HCV inhibitor, SARS PLpro yeast)
CCOc1ccccc1CNC(=O)c1cccc(NC(=O)c2nsc3ccccc23)c1	none (no result: HCV inhibitor, SARS PLpro yeast, MARV entry inh)
CCOc1ccc(S(=O)(=O)N2CCN(C)CC2)cc1NC(=O)c1ccccc1F	MARV entry inh inconclusive (no result: LASV entry inh)
COC(=O)C(/C=C/c1ccccc1)(c1cn(C)c2ccccc12)C(Nc1ccccc1)c1ccccc1 (stereo not drawn)	none (no result: FMDV antiviral, HCV inhibitor, SARS PLpro yeast, LASV entry inh, MARV entry inh)
Cc1ccc(C(=O)COc2ccccc2C(=O)Nc2ccccc2)cc1	FMDV antiviral inconclusive, HCV inhibitor 16µM, LASV entry inh inconclusive, MARV entry inh inconclusive
COc1ccc(CCN2C(=O)CC(Cc3ccc(C)cc3)C2=O)cc1OC (stereo not drawn)	HCMV inh -64
CC(C)(C)c1ccc(-c2noc(CCC(N)=O)n2)cc1	HCMV inh inconclusive, LASV entry inh inconclusive, MARV entry inh 1.5µM
Cc1ccc(-n2c(C)c([N+](=O)[O-])c3ccc(O)c(CN(C)C)c32)cc1	FMDV antiviral inconclusive, HCV inhibitor inconclusive, HCMV inh -93, MARV entry inh inconclusive
COc1cccc(NC(=O)C2CCCN(S(=O)(=O)c3ccc4[nH]c(=O)ccc4c3)C2)c1 (stereo not drawn)	none (no result: HCV inhibitor, SARS PLpro yeast, MARV entry inh)
O=C(/C=C/c1ccc(-c2cccc([N+](=O)[O-])c2)o1)N1CCOCC1	HCV inhibitor inconclusive, HCMV inh -61, MARV entry inh inconclusive
Cc1csc(NC(=O)C2CCN(S(=O)(=O)c3ccccc3F)CC2)n1	HCV inhibitor inconclusive, HCMV inh -60, MARV entry inh inconclusive
CCCCCCN1C[C@H](n2cc(C3CC3)nn2)[C@@H](O)C[C@H]1c1ccc(Cl)cc1	LASV entry inh 16µM (no result: FMDV antiviral, HCV inhibitor, HCMV inh, SARS PLpro yeast, MARV entry inh)
Cc1c(C(=O)N(Cc2ccc(Cl)cc2)CC2CCCO2)oc2ccc(F)cc12 (stereo not drawn)	none (no result: HCV inhibitor, SARS PLpro yeast)
O=C(Nc1nnc(-c2ccncc2)o1)c1ccc(Br)s1	HCV inhibitor inconclusive, LASV entry inh inconclusive, MARV entry inh 8.9µM
COc1cccc(CNC(=O)CNC(=S)N(Cc2ccccc2)Cc2ccccc2F)c1	HCMV inh -66.3, MARV entry inh inconclusive
O=C(c1ccco1)N1CCN(C(=O)c2ccco2)C1=S	FMDV antiviral 32µM, HCV inhibitor inconclusive, LASV entry inh inconclusive, MARV entry inh inconclusive (no result: SARS PLpro yeast)
COc1ccccc1NC(=O)CC1Nc2ccccc2NC1=O (stereo not drawn)	HCV inhibitor 10µM
CCc1cccc(NC(=O)CCS(=O)(=O)c2ccc(C)cc2)c1	LASV entry inh inconclusive (no result: HCV inhibitor, SARS PLpro yeast, MARV entry inh)
CCOc1ccc(N(CC)C(=O)c2cc3c(s2)-c2ccc(Cl)cc2SC3)cc1	LASV entry inh inconclusive (no result: HCV inhibitor, SARS PLpro yeast)
COc1ccc(OC)c(NC(=O)CN(C)S(=O)(=O)c2ccc3[nH]c4c(c3c2)CCCC4)c1	none (no result: HCV inhibitor, SARS PLpro yeast, MARV entry inh)
COc1ccc2c(Cl)c(-c3nnc(SCC(=O)c4ccccc4)n3C)sc2c1	HCV inhibitor 11µM, LASV entry inh inconclusive, MARV entry inh inconclusive
CCOC(=O)c1ccc(N2CCN(c3cc(Cl)ccc3C)CC2)c(NC(=O)Nc2ccc(OCC)cc2)c1	none (no result: HCV inhibitor, SARS PLpro yeast, MARV entry inh)
CC(C)(C)c1nc2ccc(NS(=O)(=O)c3ccc(F)c(F)c3F)cc2[nH]1	HCMV inh -66
Cc1ccccc1CNCc1c(C(=O)O)c(C)n(Cc2ccc(F)cc2Cl)c1C	none (no result: HCV inhibitor, SARS PLpro yeast)
CCNS(=O)(=O)c1ccc(NC(=O)Nc2cc(C)ccc2OC)cc1	HCV inhibitor 13µM (no result: LASV entry inh, MARV entry inh)
CCOc1ccc(C2CC(=O)Nc3nc(SCc4ccccc4C)[nH]c(=O)c32)cc1OC (stereo not drawn)	HCMV inh -102 (no result: HCV inhibitor, SARS PLpro yeast)
